Shown are actives, neighbours in structure and some others; about 10% of the full set was active somewhere.
CtBP-E1A blk = CtBP/E1A binding inhibition | AlphaScreen GST-E1A/His-CtBP binding, 1536-well; stronger effect = lower value | activity change, % (test concentration not listed) | 340,000 compounds, 0.49% hits; in the data active = activity change below about -65%; inconclusive = mostly about -30% to -63%; also: % is scaled to controls: 0 for no effect and ±100 for the full control effect
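GST-E1A and His-tagged CtBP (125 nM each as 5X stock) were preincubated with pin-transferred compound for 2 h at 37 °C in the dark, then glutathione donor and nickel acceptor beads were added for 1 h before AlphaScreen reading.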
HP1b binding inh = inhibitors of HP1-beta chromodomain binding to methylated histone tails; AlphaScreen HP1-beta / biotin-H3K9me3 peptide binding; Potency, µM (doses to about 114 µM), for inactives: at the highest dose activity change, negative = inhibition, usual class: inhibitors; 390,000 compounds, 0.56% hits; AID 540317; also: potency is read from the fitted curve at half-maximal effect; nearly all actives have a fitted effect of over 70% in size
Target sequence (P83916 whole entry, looked up): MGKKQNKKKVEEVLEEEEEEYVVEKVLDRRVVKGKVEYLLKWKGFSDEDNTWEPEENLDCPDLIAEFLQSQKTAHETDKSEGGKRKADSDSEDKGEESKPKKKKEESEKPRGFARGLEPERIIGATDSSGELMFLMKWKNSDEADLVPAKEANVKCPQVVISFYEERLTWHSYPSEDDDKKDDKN
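AlphaScreen: HP1-beta (50 nM) preformed 30 min with biotin-H3(1-18)K9me3 peptide (50 nM) in PBS pH 7.4, 0.01% Tween-20. Compound added for 30 min at RT, then streptavidin donor/nickel chelate acceptor beads (10 ug/mL) for 30 min.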
BAZ2B inh = blocks human BAZ2B; Potency, µM (doses to about 114 µM), inactives show at the top dose activity change, negative = inhibition, usual class: inhibitors; 360,000 compounds, 4.4% hits; AlphaScreen BAZ2B-H3K14Ac peptide displacement; Q9UIF8; also: potency is read from the fitted curve at half-maximal effect; % is scaled to controls: 0 for no effect and ±100 for the full control effect; nearly all actives have a fitted effect of over 60% in size
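Protein-peptide AlphaScreen: BAZ2B 50 nM, b-H3K14Ac 50 nM, 1x PBS pH 7.4 + 0.01% Tween-20. Preincubation 30 min RT; cpd 30 min RT (top 110 uM); beads 20 min RT, light-protected.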
G9a inh = G9a (human) methyltransferase inhibition. 350,000 compounds, 8.8% hits. G9a H3K9 monomethylation, AlphaScreen, 2 h. Potency, µM (titrated, usually from 102 µM), for inactives: at the highest dose activity, negative = inhibition, most hits filed as inhibitors. Q96KQ7; also: potency is read from the fitted curve at half-maximal effect; % is scaled to controls: 0 for no effect and ±100 for the full control effect; nearly all actives have a fitted effect of over 75% in size
Target sequence (Q96KQ7 913-1193 limits assumed): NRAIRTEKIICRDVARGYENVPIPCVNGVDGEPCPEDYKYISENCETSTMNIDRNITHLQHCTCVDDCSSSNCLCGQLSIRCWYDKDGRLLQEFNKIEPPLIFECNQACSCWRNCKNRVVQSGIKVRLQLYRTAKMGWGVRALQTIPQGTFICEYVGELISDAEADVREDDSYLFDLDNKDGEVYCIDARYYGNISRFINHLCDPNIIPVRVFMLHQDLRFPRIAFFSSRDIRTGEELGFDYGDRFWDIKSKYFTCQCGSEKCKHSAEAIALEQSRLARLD
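Step 1: enzyme (final 20 nM) with compound, 15 min RT. Step 2: substrate peptide 500 nM and SAM 20 uM, 2 h RT. Step 3: anti-H3K9me1 antibody and AlphaScreen beads, 10 min, then plate read.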
JMJD2A Tudor inh = blocks the human JMJD2A Tudor domain; Potency, µM (top dose mostly 114 µM), for the others: top-dose activity change, negative = inhibition, actives largely listed as inhibitors; O75164; 390,000 compounds, 4.4% hits; AlphaScreen JMJD2A-Tudor / H3K4me3 peptide binding; also: potency is read from the fitted curve at half-maximal effect; % is scaled to controls: 0 for no effect and ±100 for the full control effect; nearly all actives have a fitted effect of over 50% in size
Six1-Eya2 inh = inhibitors of human Six1/Eya2 interaction; Q15475+O00167; AlphaScreen GST-Six1/His-Eya2 binding, biochemical; stronger effect = lower value; activity change, % (no concentration beside the values); 360,000 compounds, 0.56% hits; AID 651725; in the data active = activity change below about -65%; inconclusive = mostly about -30% to -63%; also: % is scaled to controls: 0 for no effect and ±100 for the full control effect
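AlphaScreen luminescence read after one hour at 37 °C in darkness. Pin-transferred compounds met GST-Six1 and His-Eya2 protein (5X stock 250 nM/500 nM) plus glutathione donor and Ni-chelate acceptor beads (5X, 50 ug/mL).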
An asterisk follows results filed as active; u = inconclusive; x = not tested or not shown; [ ] = remark or other dose. Unless noted, calls follow the shape of the dose curve; as a rule, active = well fitted inhibition curve with a large enough effect; inconclusive = small, poorly fitted or top-dose-only effect; inactive = no such curve, though single readings can be large or run the other way.

SMILES	CtBP-E1A blk	HP1b binding inh	BAZ2B inh	G9a inh	JMJD2A Tudor inh	Six1-Eya2 inh
COc1ccc(-c2cc(=O)oc3c(C)c(O)c(CN(C)C)cc23)cc1	6	2%	-9%	-10%[12.7 µM]	22µM*	3
COc1ccc(CN2CCN(C(=O)c3ccccc3C(=O)c3ccccc3)CC2)cc1OC	10	31%	x	x	1%	1
O=C1c2[nH]nc(-c3ccccc3O)c2C(c2ccc(Cl)cc2)N1Cc1ccco1 (stereo not given)	x	-33%	u	2%[59 µM]	u	x
N#Cc1nc(COc2ccccc2Cl)oc1NCc1ccc(F)cc1	-7	4%	u	45µM*	u	-13
Cc1ccc(Cc2nc3ccccc3nc2SCC(=O)NCCc2ccccc2)cc1	x	32%[57 µM]	1%	0%[59 µM]	2%	x
CN1CCN(c2ccc(NC(=O)c3ccc(-c4ccc(Cl)cc4)o3)cc2)CC1	u	-18%	8.9µM*	x	u	-29
CCCNC(=O)c1nnsc1S(=O)c1ccc(Cl)cc1 (stereo not given)	-1	-15%	-2%	25µM*	-18%	3
COc1ccc(/C=C/C(=O)N(CCC(N)=O)c2ccccc2)cc1S(=O)(=O)N1CCOCC1	8	53%	-2%	50µM*	6%	-9
CC(C)c1ccc(CNc2nc(-c3ccco3)nn2S(=O)(=O)c2ccc3ccccc3c2)cc1	x	20%	u	-50%[59 µM]	-30%	x
c1ccc(-c2cnc(CSc3ncnc4sccc34)o2)cc1	4	89%	5%	14µM*	-1%	3
COc1ccc(N2CCN(C(c3ccc4ncccc4c3)c3nnnn3C(C)(C)C)CC2)cc1 (stereo not given)	-12	-12%	35µM*	u	u	-15
CCCCN(C(=O)CSCC(=O)Nc1ccc(C)cc1)c1c(N)n(Cc2ccccc2)c(=O)[nH]c1=O	-16	14%	0%	-1%[12.7 µM]	-8%	-1
Nc1nc(Nc2cc(F)cc(F)c2)nc(NC2CCCC2)n1	x	x	x	x	-18%	x
CC1CCCC/C1=N\NC(=S)Nc1ccccc1 (stereo not given)	-7	2%	u	32µM*	u	3
COc1ccc(NS(=O)(=O)c2ccc3[nH]c4c(c3c2)CCCC4)cc1OC	x	u	u	11µM*	45µM*	x
Cc1ccc(OCC(=O)Nc2ccc(OCc3cc(=O)n4ccsc4n3)cc2)cc1	x	39%	5%	-8%[59 µM]	-4%	x
COc1ccc(S(=O)(=O)N(CC(=O)NCCSc2ccccc2)c2ccc(C)cc2)cc1	x	1%	-1%	-40%[59 µM]	-21%	x
CCN1CCN(Cc2ccc(OC)c(OCc3ccccc3)c2)CC1	2	8%	-38%	u	-19%	0
COc1ccccc1N1CCN(c2nc3c(S(=O)(=O)c4ccccc4)nnn3c3ccc(Cl)cc23)CC1	x	11%	-7%	-9%[59 µM]	-13%	x
N#Cc1c(-c2ccccc2)cc(-c2ccccc2)[nH]c1=O	x	43%	6%	37%	-4%	5
O=C(COc1cc(F)ccc1[N+](=O)[O-])Nc1ccc(N2CCCCC2)cc1	-28	u	32µM*	u	40µM*	u
CS(=O)(=O)Nc1ccc(OCc2ccccc2)cc1	3	22%	-3%	2%	-17%	1
O=c1oc2ccccc2c2oc3cc(O)c(O)cc3c12	-12	u	40µM*	x	7.9µM*	-30
CCN(CC)S(=O)(=O)c1ccc(N=Nc2c(C)[nH]n(C(N)=S)c2=O)cc1	-7	-23%	5%	u	u	-13
Cc1ccc(C)c(N2CCN(C(=O)CS(=O)(=O)c3cccc4nsnc34)CC2)c1	x	3%[57 µM]	u	2%[59 µM]	-33%	x
SMILES	CtBP-E1A blk	HP1b binding inh	BAZ2B inh	G9a inh	JMJD2A Tudor inh	Six1-Eya2 inh
Cc1ccccc1-c1nnc(SCC(=O)N(C)C2CCCCC2)o1	x	40%	8%	-2%[59 µM]	1%	x
CCCCn1c(N)c(N(CCOC)C(=O)CSCc2ccc(Cl)c(Cl)c2)c(=O)[nH]c1=O	-13	6%	1%	56µM*	-8%	5
COc1cccc(-c2csc(Nc3ccc(Oc4ccccc4)cc3)n2)c1	-7	x	x	x	x	-17
O=C(NNC(=S)Nc1ccc(Br)cc1)c1ccccc1Br	-5	-14%	-21%	7.9µM*	-22%	3
CCOc1cc(-c2nc(-c3ccc(-c4ccccc4)nc3OCC)no2)cc(OCC)c1OCC	x	42%	-3%	-4%[59 µM]	0%	x
CCNC(=S)N1CCc2cc(OC)c(OC)cc2C1COc1ccc(OC)cc1 (stereo not given)	-15	4%	u	50µM*	u	-15
CC(C)c1ccccc1-n1c(SCC(=O)c2ccc3c(c2)NC(=O)CO3)nc2ccccc2c1=O	-4	-3%	-11%	40µM*	-26%	-8
COc1ccc(Cn2c(=O)[nH]c3cc(C(=O)Nc4ccc(N5CCN(C)CC5)cc4)ccc32)cc1	-16	-38%	u	45µM*	u	0
COc1cccc(N2CC(C(=O)Nc3nnc(SCCC4OCCO4)s3)CC2=O)c1 (stereo not given)	-2	17%	-15%	28µM*	-3%	-11
O=C(O)c1cccc(N2C(=O)C=CC2=O)c1	0	x	x	x	x	u
O=C1Nc2ccc(Br)cc2/C1=C/C(=O)c1ccc2c(c1)OCO2	x	-13%	u	10µM*	u	-2
CCCC(C(=O)NCc1cccc(Cl)c1)N1Cc2ccccc2C1=O (stereo not given)	x	-6%	8%	5%[59 µM]	-12%	x
Cc1ccc(C(=O)O)cc1Nc1nc2ccccc2n2nnnc12	x	1%	u	5%[59 µM]	32µM*	x
Cc1ccccc1CNC(=O)c1ccc(Cn2c(SCc3ccccc3)nc3cccnc32)cc1	x	21%	-27%	-27%[59 µM]	-17%	x
COc1ccc(-n2c(CCc3ccccc3)n[nH]c2=S)cc1	x	9%	-34%	-117%	11µM*	12
CCOc1ccc(S(=O)(=O)N2CCCCC2)cc1NC(=O)Cc1cccs1	-18	10%	2%	16µM*	-17%	3
COc1ccccc1NC(=O)c1c(NCc2ccc(C)o2)sc2c1CCC(C)C2 (stereo not given)	x	-5%	-33%	8.9µM*	u	x
CCCOc1ccc(C(=O)Nc2c(C(=O)c3ccc(C)cc3)oc3ccccc23)cc1	x	61%	5%	5%[59 µM]	32%	x
Cc1[nH]n(S(=O)(=O)c2ccccc2)c(=O)c1N=Nc1cccc(Cl)c1	-6	30%	6%	x	-17%	-3
